Only some compounds are listed: those with a hit (about 10% of all), similar ones and a draw of the others.
CtBP-E1A inh: qHTS Assay for Inhibitors of the CtBP/E1A Interaction. CtBP / adenovirus E1A interaction (AlphaScreen). AlphaScreen GST-E1A/His-CtBP binding, 1536-well; active compounds read low. activity change, % (no concentration beside the values). 0.49% of 340,000 active. AID 651724, 2012; in the data active means activity change below about -65%; inconclusive means mostly about -30% to -63%; further: on the % scale 0 is the no-effect control and ±100 the full control effect
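Steps: dispense buffer (Tris pH 8.0, NaCl 300 mM, TCEP 1 mM, BSA, Tween 20); add 5X protein mix (GST-E1A, His-CtBP, 125 nM each); pin 23 nL compound; 2 h at 37 °C, dark; add 5X beads (50 ug/mL); 1 h; read.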
Six1-Eya2 blk: qHTS Assay for Inhibitors of the Six1/Eya2 Interaction. 0.56% of 360,000 active. AlphaScreen GST-Six1/His-Eya2 binding, biochemical; active compounds read low. Homeobox protein SIX1 (Homo sapiens) + Protein phosphatase EYA2 (Homo sapiens), …. activity change, % (concentration not given with the values). AID 651725, 2012; in the data active means activity change below about -65%; inconclusive means mostly about -30% to -63%; further: on the % scale 0 is the no-effect control and ±100 the full control effect
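Six1/Eya2 binding was read as AlphaScreen signal after compounds were pinned into GST-Six1 plus His-tagged Eya2 (5X stock 250/500 nM) in pH 8.0 Tris/NaCl/TCEP buffer, beads added, then incubated 1 h, 37 C, dark.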
G9a inh: qHTS Assay for Inhibitors of Histone Lysine Methyltransferase G9a; G9a H3K9 monomethylation, AlphaScreen, 2 h; Potency, µM (highest dose often 102 µM), for the others: top-dose activity, negative = inhibition, most hits filed as inhibitors; 8.8% of 350,000 active; further: potency means the concentration at half of the fitted maximal effect; on the % scale 0 is the no-effect control and ±100 the full control effect; nearly all actives have a fitted effect of over 75% in size
Target sequence (Q96KQ7 913-1193 limits assumed): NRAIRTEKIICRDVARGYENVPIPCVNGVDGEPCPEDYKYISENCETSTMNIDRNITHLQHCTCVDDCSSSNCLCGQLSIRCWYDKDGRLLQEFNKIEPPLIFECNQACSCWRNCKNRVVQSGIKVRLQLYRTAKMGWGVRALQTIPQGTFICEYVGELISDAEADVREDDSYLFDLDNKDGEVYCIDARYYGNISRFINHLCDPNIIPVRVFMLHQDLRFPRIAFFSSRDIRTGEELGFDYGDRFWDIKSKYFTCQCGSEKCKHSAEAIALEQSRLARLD
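G9a (20 nM) was preincubated 15 min with compound, then reacted 2 h at room temperature with 500 nM biotin-H3K9 peptide and 20 µM SAM. Monomethyl-H3K9 detected by AlphaScreen using anti-H3K9me1 antibody.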
BAZ2B block: qHTS Assay for Inhibitors of BAZ2B; Bromodomain adjacent to zinc finger domain protein 2B (Homo sapiens), Q9UIF8; AID 504333, 2011; AlphaScreen BAZ2B-H3K14Ac peptide displacement; 4.4% of 360,000 active; Potency, µM (highest dose often 114 µM), for inactives: at the top dose activity change, negative = inhibition, hits mostly inhibitors; further: potency means the concentration at half of the fitted maximal effect; on the % scale 0 is the no-effect control and ±100 the full control effect; nearly all actives have a fitted effect of over 60% in size
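AlphaScreen displacement: compounds (up to 110uM) incubated 30 min at room temperature with a preformed 50 nM BAZ2B/50 nM biotinylated H3K14Ac peptide complex in PBS pH 7.4 with Tween-20. Donor and acceptor beads at 10 ug/mL final added, 20 min light-protected before reading.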
JMJD2A Tudor: qHTS Assay for Inhibitors of JMJD2A-Tudor Domain; AlphaScreen JMJD2A-Tudor / H3K4me3 peptide binding; Lysine-specific demethylase 4A (Homo sapiens), O75164; Potency, µM (titrated, usually from 114 µM), inactives show top-dose activity change, negative = inhibition, usual class: inhibitors; 4.4% of 390,000 active; further: potency means the concentration at half of the fitted maximal effect; on the % scale 0 is the no-effect control and ±100 the full control effect; nearly all actives have a fitted effect of over 50% in size
HP1b chromo inh: HTS for Inhibitors of HP1-beta Chromodomain Interactions with Methylated Histone Tails; Chromobox protein homolog 1 (Homo sapiens), P83916; AlphaScreen HP1-beta / biotin-H3K9me3 peptide binding; Potency, µM (series often up to 114 µM), inactives show at the highest dose activity change, negative = inhibition, usual class: inhibitors; 0.56% of 390,000 active; further: potency means the concentration at half of the fitted maximal effect; nearly all actives have a fitted effect of over 70% in size
Target sequence (P83916 whole entry, looked up): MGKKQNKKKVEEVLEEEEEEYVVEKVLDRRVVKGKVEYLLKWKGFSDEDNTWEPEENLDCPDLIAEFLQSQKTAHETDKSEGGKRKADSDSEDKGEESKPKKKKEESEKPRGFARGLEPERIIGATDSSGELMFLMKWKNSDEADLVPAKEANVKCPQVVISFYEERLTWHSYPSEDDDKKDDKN
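HP1-beta protein (50 nM final) preincubated 30 min at room temperature with biotinylated H3(1-18)K9me3 peptide (50 nM) in PBS pH 7.4, 0.01% Tween-20, then compound added for 30 min. AlphaScreen streptavidin donor/nickel chelate acceptor beads (10 ug/mL final), 30 min dark, luminescence read.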
Starred values were filed as active, the others as inactive; u = inconclusive; x = no result shown; [ ] = remark or other dose. Unless noted, the call rests on the fitted dose curve; in most records, active means well fitted inhibition curve with a large enough effect; inconclusive means small, poorly fitted or top-dose-only effect; inactive means no such curve, though single readings can be large or run the other way.

SMILES	CtBP-E1A inh	Six1-Eya2 blk	G9a inh	BAZ2B block	JMJD2A Tudor	HP1b chromo inh
COc1ccccc1C(=O)NNC(=S)Nc1ccccc1	-1	-7	28µM*	5%	-7%	28%
CCOc1cc(/C=C2/C(=N)N3C(=NC2=O)SN=C3S(=O)(=O)C(C)C)ccc1OC(=O)c1ccco1	-21	-6	35µM*	-35%	-25%	-5%
CCOC(=O)C1CCN(c2cc3c(cc2NC(=O)c2ccccc2F)n(C)c(=O)n3C)CC1	-8	0	8%[0.0925 µM]	50µM*	-23%	12%
COc1ccc(-c2nn(-c3ccccc3)cc2/C=N/Nc2cccc(C(=O)O)c2)cc1	2	-8	22µM*	-37%	u	16%
CCOC(=O)C1=C(CN2CCN(c3cc(C)ccc3C)CC2)NC(=O)NC1c1ccccc1 (stereo not drawn)	x	x	u	-33%	u	-16%
CCCN1CCCc2ccccc21	4	-5	22µM*	u	-35%	12%
CN1CCN(CC(=O)Nc2cc(N(C)C)nc3ccccc23)CC1	-1	7	50µM*	u	-17%	32%
COCCN1CCn2c(nc3cc([N+](=O)[O-])ccc32)C1	5	4	35µM*	-24%	-3%[11.4 µM]	60%
Cc1ccc(CC(=O)NCc2nc(-c3ccccc3)no2)cc1	x	x	-18%[59 µM]	2%	-9%	44%
Cc1cccc(NC(=O)C(NS(=O)(=O)c2ccc3c(c2)oc(=O)n3C)C(C)C)c1 (stereo not drawn)	x	x	-5%[59 µM]	-14%	-12%	26%
COc1ccc(/C(O)=C/C(=O)C(=O)Nc2c(C)n(C)n(-c3ccccc3)c2=O)cc1	-14	-19	u	u	22µM*	9%
O=C(COC(=O)CNC(=O)c1ccccc1)Nc1cc(C(F)(F)F)ccc1Cl	x	x	x	x	-14%	x
Cc1cccc(-n2cc[nH]c2=S)c1	-1	-2	2.8µM*	-1%	5.6µM*	11%
Cn1c(/C=N/NC(=O)c2ccccc2)nc2ccccc21	9	-8	u	-22%	89µM*	19%
CCOc1cc2c(cc1OCC)C(CC(=O)O)N(C(=O)Nc1ccc(Br)c(C)c1)CC2 (stereo not drawn)	x	x	u	-30%	-29%	-15%
Cc1cc(C)c[n+](CC(=O)c2ccc(-c3ccccc3)cc2)c1	0	1	50µM*	19%	-17%	22%
COc1ccc(N2C(=O)CC(SCCc3nc4ccccc4[nH]3)C2=O)cc1 (stereo not drawn)	6	2	x	-5%	-7%	30%
O=C(CC1(O)C(=O)N(C/C=C/c2ccccc2)c2ccccc21)c1ccccn1 (stereo not drawn)	3	-2	50µM*	-32%	u	-19%
Cc1noc2ncnc(Oc3ccc(Cl)cc3Cl)c12	-10	6	5%	13%	56µM*	11%
COC(=O)COc1ccc2c(-c3cccc([N+](=O)[O-])c3)cc(=O)oc2c1	-4	4	-26%[0.501 µM]	-7%	-17%	8%
COc1ccccc1N1CCN(C(=O)c2noc(C)c2[N+](=O)[O-])CC1	-7	5	56µM*	-34%	-21%	17%
COc1cc(O)c(/C=N/NC(=O)c2ccncc2)c(OC)c1[N+](=O)[O-]	x	u	-28%	7.9µM*	50µM*	49%
Cc1nccn1CC(=O)N/N=C/c1c[nH]c2ccccc12	-12	-8	5%	-21%	-14%	26%
O=C(c1cc(=O)[nH]c2ccccc12)N(Cc1nnc(-c2ccccc2Cl)o1)C1CC1	-2	-11	50µM*	8%	-7%	43%
CCOC(=O)c1c(C)[nH]c(C(=O)Cn2c(=O)c3c(ncn3CC)n(Cc3ccccc3)c2=O)c1C	-11	-22	8.9µM*	-6%	-22%	5%
SMILES	CtBP-E1A inh	Six1-Eya2 blk	G9a inh	BAZ2B block	JMJD2A Tudor	HP1b chromo inh
COc1cc(-c2nc(C)c(C(C)=O)n2O)ccc1OCC(=O)Nc1ccc(F)cc1	-3	2	-11%[59 µM]	u	-22%	9%
CCn1cc(C(=O)NCCc2ccccc2)c(=O)c2cc(F)c(N3CCN(C)CC3)cc21	-7	1	-26%[59 µM]	2%	-11%	22%
COc1ccccc1C(=O)N=Nc1c(O)[nH]c2ccc([N+](=O)[O-])cc12	x	u	13%	u	-29%	16%
COc1cccc(NS(=O)(=O)c2ccc3[nH]cc(C(=O)NC4CCCCC4)c(=O)c3c2)c1	x	x	-42%[59 µM]	x	u	12%
CCOc1ccc(/C=N/Nc2ccccc2)cc1	x	-1	25µM*	-27%	-30%	28%
c1ccc(Nc2nc(-c3ccc4c(c3)OCO4)nc3ccccc23)cc1	x	x	8%[0.501 µM]	x	x	x
Cc1ccc(-n2c(CCC(=O)O)ccc2-c2cccs2)cc1	7	-8	u	50µM*	u	-7%
COc1ccc(OCC(=O)N/N=C/c2ccc(N(C)C)cc2)cc1	-12	-13	45µM*	u	-34%	2%
CCCNc1c(N)n(-c2ccccc2)c(=O)[nH]c1=O	8	3	35µM*	56µM*	u	14%
COc1ccc(-c2nnc(SCC(=O)Nc3c(C)cccc3C)nc2-c2ccc(OC)cc2)cc1	x	x	u	-14%	-36%	-1%
CCN1CC2([N+](=O)[O-])C=CC(=O)C([N+](=O)[O-])(C1)C2CC(=O)c1ccccc1 (stereo not drawn)	-4	-9	u	u	u	-6%
Nc1c(S(=O)(=O)c2cccs2)c2nc3ccccc3nc2n1CCc1ccccc1	x	x	7%[59 µM]	-2%	x	x
CN(C)c1ccc(N/C=C/C(=O)c2ccc(F)cc2)cc1	-21	-23	2.5µM*	u	u	-1%
CCc1ccc(C(=O)COC(=O)C(Cc2c[nH]c3ccccc23)NC(=O)c2ccc(CC)cc2)cc1 (stereo not drawn)	x	x	-31%[59 µM]	-7%	-9%	-4%
COCCOc1cc(NC(=O)c2sccc2Oc2ccc([N+](=O)[O-])cc2F)c(Cl)cc1Cl	-19	u	-38%[59 µM]	-32%	-32%	0%
N#Cc1cc(C#N)c(SCC(=O)N2CC(=O)Nc3ccccc32)nc1N	x	-17	u	-1%	-26%	42%
O=C(c1ccc(S(=O)(=O)N2CCC(c3nc4ccccc4s3)CC2)cc1)N1CCOCC1	-7	-1	40µM*	5%	-15%	6%

Bioassay records: PubChem, National Center for Advancing Translational Sciences (NCATS)
